# In the supplement of paper PMC8728848:
# This is one part of a sample in which the strongest signals are shown more often than they occur.
# B1: F17fG (Escherichia coli), Q9RH91 (protein)
# chain: MTNFYKVFLAVFILVCCNISHAAVSFIGSTENDVGPSQGSYSSTHAMDNLPFVYNTGHNIGYQNANVWRISGGFCVGLDGKVDLPVVGSLDGQSIYGLTEEVGLLIWMGDTNYSRGTAMSGNSWENVFSGWCVGNYVSTQGLSVHVRPVILKRNSSAQYSVQKTSIGSIRMRPYNGSSAGSVQTTVNFSLNPFTLNDTVTSCRLLTPSAVNVSLAAISAGQLPSSGDEVVAGTTSLKLQCDAGVTVWATLTDATTPSNRSDILTLTGASTATGVGLRIYKNTDSTPLKFGPDSPVKGNENQWQLSTGTETSPSVRLYVKYVNTGEGINPGTVNGISTFTFSYQ
# B2: MIC1 (Toxoplasma gondii), O00834 (protein)
# chain: MGQALFLTVLLPVLFGVGPEAYGEASHSHSPASGRYIQQMLDQRCQEIAAELCQSGLRKMCVPSSRIVARNAVGITHQNTLQWRCFDTASLLESNQENNGVNCVDDCGHTIPCPGGVHRQNSNHATRHEILSKLVEEGVQRFCSPYQASANKYCNDKFPGTIARRSKGFGNNVEVAWRCYEKASLLYSVYAECASNCGTTWYCPGGRRGTSTELDKRHYTEEEGIRQAIGSVDSPCSEVEVCLPKDENPPLCLDESGQISRTGGGPPSQPPEMQQPADRSDERGGGKEQSPGGEAQPDHPTKGGNIDLPEKSTSPEKTPKTEIHGDSTKATLEEGQQLTLTFISTKLDVAVGSCHSLVANFLDGFLKFQTGSNSAFDVVEVEEPAGPAVLTIGLGHKGRLAVVLDYTRLNAALGSAAYVVEDSGCSSSEEVSFQGVGSGATLVVTTLGESPTAVSA
# Tests used:
# Assay in all cases: glycan array binding signal (z-score within array); higher = stronger binding
# Conditions in all cases: glycan notation: IUPAC condensed, linker removed
# [1] = target: Fuc(a1-2)Gal(b1-3)GalNAc(b1-4)[Neu5Ac(a2-3)]Gal(b1-4)Glc
# In short: (§1)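 Glycan array data were curated from 3228 arrays in the Consortium for Functional Glycomics database and kept only where the protein sequence was available. Glycan names were converted to IUPAC-condensed notation, and columns mapping to the same glycan were averaged. The binding signal is a within-array Z-score, averaged across arrays of the same protein sequence at different concentrations or buffers and across linkers. Negative Z-scores can be read as non-binding.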
# [2] = target: Fuc(a1-2)Gal(b1-4)GlcNAc
# In short: as §1
# [3] = target: Fuc(a1-2)[Gal(a1-4)]Gal(b1-4)GlcNAc
# In short: as §1
# [4] = target: Fuc(a1-3)[Gal(b1-4)]GlcNAc(b1-4)Gal(b1-4)[Fuc(a1-3)]GlcNAc
# In short: as §1
# [5] = target: Fuc(a1-3)[Gal3S(b1-4)]GlcNAc
# In short: as §1
# [6] = target: Fuc(a1-4)GlcNAc
# In short: as §1
# [7] = target: Gal(b1-3)GlcNAc(b1-3)Gal(b1-4)GlcNAc
# In short: as §1
# [8] = target: Gal3S(b1-3)[Fuc(a1-4)]GlcNAc
# In short: as §1
# [9] = target: Gal3S6S(b1-4)GlcNAc
# In short: as §1
# [10] = target: Gal4S6S(b1-4)GlcNAc
# In short: as §1
# [11] = target: GlcNAc(a1-3)Gal(b1-4)GlcNAc
# In short: as §1
# [12] = target: GlcNAc(a1-6)Gal(b1-4)GlcNAc
# In short: as §1
# [13] = target: GlcNAc(b1-3)Gal
# In short: as §1
# [14] = target: GlcNAc(b1-3)Gal(b1-3)GalNAc
# In short: as §1
# [15] = target: GlcNAc(b1-3)Gal(b1-4)Glc
# In short: as §1
# [16] = target: GlcNAc(b1-3)[GlcNAc(b1-6)]Gal(b1-4)GlcNAc
# In short: as §1
# [17] = target: GlcNAc(b1-3)[GlcNAc(b1-6)]GlcNAc(b1-4)GlcNAc
# In short: as §1
# [18] = target: Man(a1-2)Man(a1-3)[Man(a1-6)]Man(a1-6)[Man(a1-2)Man(a1-3)]Man(b1-4)GlcNAc(b1-4)GlcNAc
# In short: as §1
# [19] = target: Neu5Ac(a2-3)Gal(b1-4)[Fuc(a1-3)]GlcNAc(b1-3)Gal(b1-4)GlcNAc
# In short: as §1
# [20] = target: Neu5Gc(a2-3)Gal(b1-3)[Fuc(a1-4)]GlcNAc
# In short: as §1
# [21] = target: Neu5Gc(a2-3)Gal(b1-4)GlcNAc
# In short: as §1
# [22] = target: Fuc(a1-2)Gal(b1-4)[Fuc(a1-3)]GlcNAc
# In short: as §1
# [23] = target: Fuc(a1-2)Gal(b1-4)[Fuc(a1-3)]GlcNAc(b1-3)Gal(b1-4)[Fuc(a1-3)]GlcNAc
# In short: as §1
# [24] = target: Fuc(a1-3)[Gal3S(b1-4)]GlcNAc6S
# In short: as §1
# [25] = target: Gal(a1-3)Gal(b1-3)GlcNAc
# In short: as §1
# [26] = target: Gal(a1-3)Gal(b1-4)[Fuc(a1-3)]GlcNAc
# In short: as §1
# [27] = target: Gal(a1-3)GalNAc
# In short: as §1
# [28] = target: Gal3S(b1-4)Glc
# In short: as §1
# [29] = target: GlcNAc3Prop(b1-4)GlcNAc
# In short: as §1
# [30] = target: Kdn(a2-3)Gal(b1-4)GlcNAc
# In short: as §1
# [31] = target: Man(a1-2)Man(a1-3)[Man(a1-2)Man(a1-6)]Man(a1-6)[Man(a1-2)Man(a1-2)Man(a1-3)]Man
# In short: as §1
# [32] = target: Neu5Ac(a2-3)Gal
# In short: as §1
# [33] = target: Neu5Ac(a2-3)Gal(b1-3)GalNAc(b1-4)[Neu5Ac(a2-3)]Gal(b1-4)Glc
# In short: as §1
# [34] = target: Neu5Ac(a2-3)Gal(b1-3)GlcNAc6S
# In short: as §1
# [35] = target: Neu5Ac(a2-3)Gal(b1-3)[Neu5Ac(a2-3)Gal(b1-4)]GlcNAc
# In short: as §1
# [36] = target: Neu5Ac(a2-3)Gal(b1-4)GlcNAc(b1-2)Man(a1-3)[GlcNAc(b1-2)Man(b1-4)GlcNAc(b1-2)Man(a1-6)]Man(b1-4)GlcNAc(b1-4)GlcNAc
# In short: as §1
# [37] = target: Neu5Ac(a2-3)Gal(b1-4)GlcNAc6S
# In short: as §1
# [38] = target: Neu5Ac(a2-3)Gal6S(b1-4)[Fuc(a1-3)]GlcNAc
# In short: as §1
# [39] = target: Neu5Ac(a2-3)[GalNAc(b1-4)]Gal(b1-4)GlcNAc
# In short: as §1
# [40] = target: Neu5Ac(a2-3)[Neu5Ac(a2-6)]GalNAc
# In short: as §1
# [41] = target: Neu5Ac(a2-6)Gal(b1-4)GlcNAc(b1-3)Gal(b1-4)[Fuc(a1-3)]GlcNAc(b1-3)Gal(b1-4)[Fuc(a1-3)]GlcNAc
# In short: as §1
# [42] = target: Neu5Ac(a2-6)GalNAc(b1-4)GlcNAc
# In short: as §1
# [43] = target: Neu5Ac9Ac(a2-6)Gal(b1-4)GlcNAc
# In short: as §1
binder,measurement,setting,value
B1,glycan array binding signal (z-score),[1],-0.197
same,glycan array binding signal (z-score),[2],-0.322
same,glycan array binding signal (z-score),[3],-0.127
same,glycan array binding signal (z-score),[4],-0.238
same,glycan array binding signal (z-score),[5],-0.234
same,glycan array binding signal (z-score),[6],-0.38
same,glycan array binding signal (z-score),[7],-0.3
same,glycan array binding signal (z-score),[8],-0.253
same,glycan array binding signal (z-score),[9],0.156
same,glycan array binding signal (z-score),[10],0.026
same,glycan array binding signal (z-score),[11],-0.323
same,glycan array binding signal (z-score),[12],-0.364
same,glycan array binding signal (z-score),[13],5.09
same,glycan array binding signal (z-score),[14],5.89
same,glycan array binding signal (z-score),[15],4.83
same,glycan array binding signal (z-score),[16],6.97
same,glycan array binding signal (z-score),[17],0.169
same,glycan array binding signal (z-score),[18],-0.263
same,glycan array binding signal (z-score),[19],-0.23
same,glycan array binding signal (z-score),[20],-0.305
same,glycan array binding signal (z-score),[21],-0.278
B2,glycan array binding signal (z-score),[1],-0.232
same,glycan array binding signal (z-score),[22],-0.213
same,glycan array binding signal (z-score),[23],-0.138
same,glycan array binding signal (z-score),[5],-0.041
same,glycan array binding signal (z-score),[24],-0.233
same,glycan array binding signal (z-score),[25],-0.059
same,glycan array binding signal (z-score),[26],-0.014
same,glycan array binding signal (z-score),[27],-0.139
same,glycan array binding signal (z-score),[28],-0.149
same,glycan array binding signal (z-score),[9],-0.228
same,glycan array binding signal (z-score),[10],-0.218
same,glycan array binding signal (z-score),[29],-0.196
same,glycan array binding signal (z-score),[30],-0.256
same,glycan array binding signal (z-score),[31],-0.307
same,glycan array binding signal (z-score),[32],-0.068
same,glycan array binding signal (z-score),[33],-0.19
same,glycan array binding signal (z-score),[34],0.131
same,glycan array binding signal (z-score),[35],4.31
same,glycan array binding signal (z-score),[36],3.01
same,glycan array binding signal (z-score),[37],6.25
same,glycan array binding signal (z-score),[38],-0.178
same,glycan array binding signal (z-score),[39],5.43
same,glycan array binding signal (z-score),[40],-0.313
same,glycan array binding signal (z-score),[41],-0.268
same,glycan array binding signal (z-score),[42],-0.152
same,glycan array binding signal (z-score),[43],-0.294
same,glycan array binding signal (z-score),[21],9.71
